Screening data deposited in PubChem BioAssay by National Center for Advancing Translational Sciences (NCATS).
Compounds with a hit are over-represented: about 12% of the library has one in this group of screens.
Sfp PPTase inh – Sfp phosphopantetheinyl transferase inhibition. Potency, µM, for inactives: largest response in the series, negative = inhibition, most hits filed as inhibitors. AID 1490. 310,000 tested, 3.5% active. Biochemical Sfp PPTase activity, qHTS. Q9F4F7;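 further: the enzyme is Sfp with the accession as filed and its product quenches rhodamine fluorescence; 0% = enzyme reaction without inhibitor and -100% = no enzyme wells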
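Compounds were incubated with enzyme (final 15 nM) for 15 min at room temperature before substrate addition started the reaction. Fluorescence at 525 nm excitation, 598 nm emission was recorded immediately and after 30 minutes.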
BAZ2B block – BAZ2B (human) inhibition. AlphaScreen BAZ2B-H3K14Ac peptide displacement. Potency, µM (series often up to 114 µM), for inactives: top-dose activity change, negative = inhibition, actives largely listed as inhibitors. 360,000 tested, 4.4% active. AID 504333; further: on the % scale 0 is the no-effect control and ±100 the full control effect; nearly all actives have a fitted effect of over 60% in size
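BAZ2B 50 nM plus b-H3(5-23)K14Ac 50 nM, PBS pH 7.4/0.01% Tween-20, 30 min RT; compound added (max 110 uM), 30 min RT; streptavidin donor/Ni-chelate acceptor beads 10 ug/mL final, 20 min dark; AlphaScreen read.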
G9a block – G9a (human) methyltransferase inhibition. G9a H3K9 monomethylation, AlphaScreen, 2 h. Potency, µM (highest dose often 102 µM), inactives show at the top dose activity, negative = inhibition, usual class: inhibitors. 350,000 tested, 8.8% active; further: on the % scale 0 is the no-effect control and ±100 the full control effect; nearly all actives have a fitted effect of over 75% in size
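Step 1: enzyme (final 20 nM) with compound, 15 min RT. Step 2: substrate peptide 500 nM and SAM 20 uM, 2 h RT. Step 3: anti-H3K9me1 antibody and AlphaScreen beads, 10 min, then plate read.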
PLK1 PBD inh – blocks phosphopeptide binding to human PLK1 polo-box domain. AID 720504. Plk1 PBD binding of FITC phosphopeptide, fluorescence polarization. 360,000 tested, 2.8% active. Potency, µM, inactives show max response, negative = inhibition, usual class: inhibitors; further: series mostly up to about 57 µM; on the % scale 0 is the no-effect control and ±100 the full control effect; nearly all actives have a fitted effect of over 65% in size
JMJD2A Tudor inh – blocks the human JMJD2A Tudor domain | O75164 | 390,000 tested, 4.4% active | Potency, µM (highest dose often 114 µM), inactives show at the highest dose activity change, negative = inhibition, most hits filed as inhibitors | AID 504339 | AlphaScreen JMJD2A-Tudor / H3K4me3 peptide binding; further: on the % scale 0 is the no-effect control and ±100 the full control effect; nearly all actives have a fitted effect of over 50% in size
HP1b binding inh – HP1-beta chromodomain-methylated histone interaction inhibition; P83916; AlphaScreen HP1-beta / biotin-H3K9me3 peptide binding; Potency, µM (highest dose often 114 µM), for the others: top-dose activity change, negative = inhibition, actives largely listed as inhibitors; 390,000 tested, 0.56% active; further: nearly all actives have a fitted effect of over 70% in size
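Compound inhibition of the preformed complex between 50 nM HP1-beta and 50 nM biotinylated H3K9me3 peptide was read by AlphaScreen. Buffer was PBS pH 7.4 with 0.01% Tween-20. Incubations ran 30 min at room temperature, with 10 ug/mL donor/acceptor beads.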
Active calls of the source: *; u = inconclusive; x = no result shown; [ ] = another dose, or the depositor's remark. The call rests on the fitted dose curve; in most records, active means well fitted curve in the direction sought with a large enough effect; inconclusive means small, poorly fitted or top-dose-only effect, or another doubt; inactive means no such curve, though single readings can be large; an effect the other way counts as inactive or inconclusive. Potency means the concentration at half of the fitted maximal effect.

SMILES	Sfp PPTase inh	BAZ2B block	G9a block	PLK1 PBD inh	JMJD2A Tudor inh	HP1b binding inh
NC(=O)[C@@H]1CCCN1C(=O)C(Cc1cnc[nH]1)NC(=O)C1CCC(=O)N1 (stereo partly drawn)	4%	x	x	x	x	x
O=C(N/N=C/c1cc(Br)c(O)c(Br)c1O)c1ccc2c(c1)OCCO2	u	45µM*	u	-5%	40µM*	-3%
Cc1ccc(S(=O)(=O)NC(C)C(=O)Nc2ccc3c(c2)OCO3)cc1 (stereo not drawn)	6%	11%	50µM*	-4%	-8%	17%
O=C1CCC[C@@H]2[C@@H](Cc3ccccc3)[C@H](N3CCN(c4ccccc4)CC3)C[C@@H]3CCN1[C@@H]32	x	x	x	0%	45µM*	-21%
COC(=O)c1ccccc1Nc1ccccc1	-5%	172%	75%[59 µM]	2%	131%	169%
CCOC(=O)N1CCN(S(=O)(=O)c2ccc(C(=O)Nc3nc4c(s3)CC(C)CC4)cc2)CC1 (stereo not drawn)	21%	-2%	-8%	-1%	-16%	11%
COc1ccc(S(=O)(=O)Nc2ccc3c(c2)OCO3)cc1OC	-8%	-5%	50µM*	-2%	-23%	7%
O=C(NCc1n[nH]c(=S)n1-c1ccc(Cl)c(Cl)c1)c1ccc(S(=O)(=O)N2CCOCC2)cc1	-20%	-16%	8.9µM*	-8%	-22%	27%
N#Cc1cc2c(nc1SCC(N)=O)CCCCC2	10%	5%	79µM*	u	-3%[57.1 µM]	55%
O=C(O)CN1C(=O)/C(=C\c2cccc(OCc3ccccc3F)c2)SC1=S	10%	-32%	u	30µM*	u	u
Cc1ccc(NC(=O)Cn2c(=O)n(CC(=O)NCCc3ccccc3)c(=O)c3ccccc32)cc1	x	-12%	-23%[59 µM]	x	-10%	13%
CCOc1ccc(NC(=O)CCc2c(C)nc3c(c(C)nn3-c3ccccc3)c2C)cc1	x	2%	-3%[59 µM]	x	-2%	38%
Nc1ccccc1SCC(=O)Nc1ccc2c(c1)OCCO2	-31%	-19%	28µM*	u	-6%	23%
C/C(=N\NC(N)=S)C1=CCC2C3CC[C@H]4CC(O)CC[C@]4(C)C3CC[C@]12C (stereo partly drawn)	40µM*	-1%	8.9µM*	17µM*	-18%	u
Cc1cnc(NC(=O)COc2ccccc2)s1	9%	-3%	2%[59 µM]	30µM*	89µM*	-9%
Nc1ncnc2c1nc(Br)n2C1O[C@H]2COP(=O)(O)O[C@@H]2C1O (stereo partly drawn)	x	x	24%[12.7 µM]	x	x	x
O=C(COC(=O)/C=C/c1ccco1)NCc1ccc2c(c1)OCO2	0%	71µM*	56µM*	-5%	-19%	0%
CC(=O)Nc1ccc(-c2csc(Nc3ccccn3)n2)cc1	-27%	-5%	x	-3%	-20%	24%
Oc1c(Br)cc(Br)cc1CNc1cccc2cccnc12	40µM*	u	x	-6%	u	-16%
Cc1[nH]c(=O)[nH]c(=O)c1C1N2CC3(C(C)C)CN1CC(C(C)C)(C2)C3=O (stereo not drawn)	x	-4%	u	x	-17%	0%
O=C1NC(=O)/C(=C/c2ccc(N3CCOCC3)o2)N1	32µM*	-3%	x	1%	-10%	15%
CCN(c1ccccc1)S(=O)(=O)c1cc2c3c(c1)C(C)C(=O)N3CCC2 (stereo not drawn)	7%	-1%	23%	-2%	-4%	32%
Oc1ccc(-c2csc(Nc3ccccn3)n2)cc1O	45µM*	40µM*	11µM*	u	56µM*	14µM*
Cc1ccccc1OC(C)C(=O)NCCNC(=O)C(C)Oc1ccccc1C (stereo not drawn)	x	x	x	x	-7%[57.1 µM]	22%[57 µM]
CC1(OC(=O)c2ccc(Cl)nc2)C(=O)C=C2C=C3CCCN3C=C2C1=O (stereo not drawn)	u	u	-32%[59 µM]	u	45µM*	u
SMILES	Sfp PPTase inh	BAZ2B block	G9a block	PLK1 PBD inh	JMJD2A Tudor inh	HP1b binding inh
Cc1cccc(Nc2nnc(SCC3CCCCO3)s2)c1 (stereo not drawn)	5%	-8%	10µM*	-5%	-3%	24%
CCCCN1C(=O)Cc2c1nc(N)c1c(N)nc(N(CCC)CCC)c(C#N)c21	2%	-34%	40µM*	-15%	-26%	u
O=C(Cc1cccs1)Nc1ccc(S(=O)(=O)Nc2ncccn2)cc1	-3%	56µM*	u	-19%	79µM*	-7%
OCCCn1c(-c2ccc(F)cc2)csc1=Nc1ccc(F)cc1	x	45µM*	16µM*	x	40µM*	u
Cc1cccc(C)c1-n1c(C)nn(-c2ncc(C(F)(F)F)cc2Cl)c1=O	7%	-17%	-10%	3%	9%	22%
CCn1c(=O)c([N+](=O)[O-])c(NCCN(C)C)c2ccccc21	3.5µM*	-29%	56µM*	-2%	-11%	29%
O=C(O)C(=O)Cc1c[nH]c2ccccc12	u	u	25µM*	-20%	45µM*	u
COc1ccccc1NC(=O)CC(=O)Nc1ccccc1OC	6%	-2%	14%	-4%	-9%	42%
Cc1ccc(C=Nc2ccccc2C(N)=O)o1	-50%	7%	33%[59 µM]	2%	-3%	29%
CCn1c(C)cc2c(c1=O)C(c1ccc3c(c1)OCO3)C(C#N)=C(N)O2 (stereo not drawn)	0%	6%	-24%[12.7 µM]	6%	-6%	15%
CNC(=S)N/N=C(\C)c1cccc([N+](=O)[O-])c1	56µM*	50µM*	u	-16%	-23%	-8%
COc1ccccc1N1CCCSC1=Nc1ccccc1	x	x	x	8%	x	x
Cc1ccc(-n2ncc(C(=O)NCCN3CCc4ccccc4C3)c2C2CCN(C(=O)OC(C)(C)C)CC2)c(C)c1	x	-15%[57.1 µM]	u	x	u	u
COc1ccc(NC(=O)Cn2c(CCC(=O)O)ccc2-c2ccccc2)cc1Cl	x	-33%	-37%[59 µM]	x	-31%	0%
O=C(Cn1cc(SCc2ccccc2F)c2ccccc21)N1CCCCC1	x	-7%	4%[59 µM]	x	-8%	22%
COc1ccc(-c2noc(CC(=O)N(C)c3cc(Cl)c(OC)cc3OC)n2)cc1	x	-15%	-30%[59 µM]	x	-19%	38%
CC(C)(C)OC(=O)N1CCC(c2c(C(=O)NCCc3ccccc3)cnn2-c2ccc(F)cc2)CC1	x	1%[57.1 µM]	u	x	-8%	20%
Cc1nc(NC(=S)NC(=O)c2cccs2)sc1C(=O)N(C)C	50µM*	-17%	u	-14%	-35%	18%
